Among the data in PubChem BioAssay are cytochrome c release ratio, inhibition of aggregation and glutamate uptake change values, retold here.

A short description of one assay: blockers of cytochrome c efflux from mitochondria – biochemical, purified mitochondria (AID 1603).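 Further: mouse liver mitochondria challenged with calcium chloride; signal normalized to the plate average as 100%.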 The conditions noted are these: stronger effect = lower value.
In the case of `OCCN1CCN(CCCN2c3ccccc3Sc3ccc(C(F)(F)F)cc32)CC1`, the cytochrome c release ratio was 2.24.

As to `NS(=O)(=O)c1cc2c(cc1Cl)NC=NS2(=O)=O`, the cytochrome c release ratio worked out at 0.96.

Consider `O=C1C(CCS(=O)c2ccccc2)C(=O)N(c2ccccc2)N1c1ccccc1` (centres undefined), for which the cytochrome c release ratio stood at 0.57.

With `Cc1ccc(-c2cc(C(F)(F)F)nn2-c2ccc(S(N)(=O)=O)cc2)cc1`, the cytochrome c release ratio was found to be 4.42.

With `Cc1ccccc1C(OCCN(C)C)c1ccccc1` (centres undefined), the cytochrome c release ratio was found to be 1.72.

Consider `CCc1nc(N)nc(N)c1-c1ccc(Cl)cc1`, for which the cytochrome c release ratio was determined as 1.05.

Turning to `CN(C)CCOC(c1ccc(Cl)cc1)c1ccccn1` (centres undefined), the cytochrome c release ratio turned out to be 0.83.

Consider `Nc1ncn([C@@H]2O[C@H](CO)[C@@H](O)[C@H]2O)c(=O)n1`, for which the cytochrome c release ratio was 1.03.

With `NCc1ccc(S(N)(=O)=O)cc1`, the cytochrome c release ratio worked out at 0.88.

Turning to `Cc1ccc(C)c(OCCCC(C)(C)C(=O)O)c1`, the cytochrome c release ratio was 0.86.

On to `NS(=O)(=O)c1cc2c(cc1C(F)(F)F)NC(Cc1ccccc1)NS2(=O)=O` (centres undefined), for which the cytochrome c release ratio turned out to be 1.06.

As for `COC1=CC(=O)C[C@@H](C)[C@]12Oc1c(Cl)c(OC)cc(OC)c1C2=O`, the cytochrome c release ratio stood at 1.14.

For the compound `Cc1cn([C@H]2C[C@H](N=[N+]=[N-])[C@@H](CO)O2)c(=O)[nH]c1=O`, the cytochrome c release ratio worked out at 1.1.

Turning to `COc1ccc(OC)c(C(O)CNC(=O)CN)c1` (centres undefined), the cytochrome c release ratio worked out at 1.63.

Turning to `OC(CCN1CCCC1)(c1ccccc1)C1CCCCC1` (centres undefined), the cytochrome c release ratio turned out to be 0.63.

Regarding `CCCNCC(O)COc1ccccc1C(=O)CCc1ccccc1` (centres undefined), the cytochrome c release ratio worked out at 1.16.

For `NC(=O)c1cnccn1`, the cytochrome c release ratio came out at 1.22.

For `COc1ccccc1OCC(O)COC(N)=O` (centres undefined), the cytochrome c release ratio turned out to be 0.96.

With `COC(=O)Nc1nc2ccc(C(=O)c3ccccc3)cc2[nH]1`, the cytochrome c release ratio is 0.9.

For the compound `Cn1cnc([N+](=O)[O-])c1Sc1ncnc2nc[nH]c12`, the cytochrome c release ratio worked out at 0.54.

On to `c1ccc2[nH]c(-c3cscn3)nc2c1`, for which the cytochrome c release ratio was 1.13.

Regarding `Cc1onc(-c2c(Cl)cccc2Cl)c1C(=O)N[C@@H]1C(=O)N2[C@@H]1SC(C)(C)[C@@H]2C(=O)O`, the cytochrome c release ratio came to 1.34.

For the compound `Clc1ccc2c(c1)C(N1CCNCC1)=Nc1ccccc1O2`, the cytochrome c release ratio was 0.82.

Regarding `CO[C@@]1(NC(=O)Cc2cccs2)C(=O)N2C(C(=O)O)=C(COC(N)=O)CS[C@@H]21`, the cytochrome c release ratio stood at 0.94.

On to `CCc1cccc2c3c([nH]c12)C(CC)(CC(=O)O)OCC3` (centres undefined), for which the cytochrome c release ratio was 0.88.

`CC(C)(C)NCC(O)COc1cccc2c1C[C@H](O)[C@H](O)C2` (some centres undefined): the cytochrome c release ratio was found to be 0.46.

Consider `O=S(=O)(O)CCS`, for which the cytochrome c release ratio stood at 0.92.

For the compound `O=c1[nH]cc(F)c(=O)[nH]1`, the cytochrome c release ratio amounted to 0.98.

The nature of another assay: polyglutamine aggregate formation blockers (AID 1604). The conditions noted are these: polyglutamine-induced protein aggregation inhibition assay; stronger effect = higher value; tested at 2.5 µM.
Turning to `OCCN1CCN(CCCN2c3ccccc3Sc3ccc(C(F)(F)F)cc32)CC1`, the inhibition of aggregation came to 51.3%.

As for `NS(=O)(=O)c1cc2c(cc1Cl)NC=NS2(=O)=O`, the inhibition of aggregation came out at 80.6%.

For the compound `O=C1C(CCS(=O)c2ccccc2)C(=O)N(c2ccccc2)N1c1ccccc1` (centres undefined), the inhibition of aggregation amounted to 71.9%.

For the compound `Cc1ccc(-c2cc(C(F)(F)F)nn2-c2ccc(S(N)(=O)=O)cc2)cc1`, the inhibition of aggregation stood at 77%.

Take `Cc1ccccc1C(OCCN(C)C)c1ccccc1` (centres undefined): the inhibition of aggregation was 70.1%.

Turning to `CCc1nc(N)nc(N)c1-c1ccc(Cl)cc1`, the inhibition of aggregation is 85.8%.

For `CN(C)CCOC(c1ccc(Cl)cc1)c1ccccn1` (centres undefined), the inhibition of aggregation turned out to be 44.8%.

Take `Nc1ncn([C@@H]2O[C@H](CO)[C@@H](O)[C@H]2O)c(=O)n1`: the inhibition of aggregation was 38.1%.

`NCc1ccc(S(N)(=O)=O)cc1`: the inhibition of aggregation amounted to 81.7%.

Consider `Cc1ccc(C)c(OCCCC(C)(C)C(=O)O)c1`, for which the inhibition of aggregation is 39.4%.

With `NS(=O)(=O)c1cc2c(cc1C(F)(F)F)NC(Cc1ccccc1)NS2(=O)=O` (centres undefined), the inhibition of aggregation was determined as 66.2%.

Turning to `COC1=CC(=O)C[C@@H](C)[C@]12Oc1c(Cl)c(OC)cc(OC)c1C2=O`, the inhibition of aggregation is 56.8%.

As to `Cc1cn([C@H]2C[C@H](N=[N+]=[N-])[C@@H](CO)O2)c(=O)[nH]c1=O`, the inhibition of aggregation was found to be 48.1%.

Take `COc1ccc(OC)c(C(O)CNC(=O)CN)c1` (centres undefined): the inhibition of aggregation turned out to be 41.7%.

As for `OC(CCN1CCCC1)(c1ccccc1)C1CCCCC1` (centres undefined), the inhibition of aggregation turned out to be 69.2%.

For `CCCNCC(O)COc1ccccc1C(=O)CCc1ccccc1` (centres undefined), the inhibition of aggregation came out at 21.6%.

On to `NC(=O)c1cnccn1`, for which the inhibition of aggregation was found to be 69.8%.

For `COc1ccccc1OCC(O)COC(N)=O` (centres undefined), the inhibition of aggregation is 88.8%.

Take `COC(=O)Nc1nc2ccc(C(=O)c3ccccc3)cc2[nH]1`: the inhibition of aggregation amounted to 83.3%.

Turning to `Cn1cnc([N+](=O)[O-])c1Sc1ncnc2nc[nH]c12`, the inhibition of aggregation worked out at 83.1%.

On to `c1ccc2[nH]c(-c3cscn3)nc2c1`, for which the inhibition of aggregation came to 30.1%.

As to `Cc1onc(-c2c(Cl)cccc2Cl)c1C(=O)N[C@@H]1C(=O)N2[C@@H]1SC(C)(C)[C@@H]2C(=O)O`, the inhibition of aggregation was 56.3%.

On to `Clc1ccc2c(c1)C(N1CCNCC1)=Nc1ccccc1O2`, for which the inhibition of aggregation was -0.07%.

`CO[C@@]1(NC(=O)Cc2cccs2)C(=O)N2C(C(=O)O)=C(COC(N)=O)CS[C@@H]21`: the inhibition of aggregation is 27.8%.

`CCc1cccc2c3c([nH]c12)C(CC)(CC(=O)O)OCC3` (centres undefined): the inhibition of aggregation worked out at 57.6%.

As to `CC(C)(C)NCC(O)COc1cccc2c1C[C@H](O)[C@H](O)C2` (some centres undefined), the inhibition of aggregation came out at 78.2%.

As to `O=S(=O)(O)CCS`, the inhibition of aggregation worked out at 75%.

In the case of `O=c1[nH]cc(F)c(=O)[nH]1`, the inhibition of aggregation stood at 41.6%.

The nature of the next assay: glutamate transport activators, MN-1 cells, MN-1 cell line (AID 1612).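 Further: tested at 1 µM final; 0% = mean of DMSO vehicle wells on each plate; positive means more glutamate uptake than control and negative means less.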 The conditions noted are these: MN-1 motor neuron cells, stronger effect = higher value.
With `OCCN1CCN(CCCN2c3ccccc3Sc3ccc(C(F)(F)F)cc32)CC1`, the glutamate uptake change was -9.51%.

Take `NS(=O)(=O)c1cc2c(cc1Cl)NC=NS2(=O)=O`: the glutamate uptake change is 4.54%.

As to `O=C1C(CCS(=O)c2ccccc2)C(=O)N(c2ccccc2)N1c1ccccc1` (centres undefined), the glutamate uptake change was -6.33%.

Regarding `Cc1ccc(-c2cc(C(F)(F)F)nn2-c2ccc(S(N)(=O)=O)cc2)cc1`, the glutamate uptake change is -10.9%.

As to `Cc1ccccc1C(OCCN(C)C)c1ccccc1` (centres undefined), the glutamate uptake change turned out to be 36.2%.

In the case of `CCc1nc(N)nc(N)c1-c1ccc(Cl)cc1`, the glutamate uptake change worked out at 14.1%.

For `CN(C)CCOC(c1ccc(Cl)cc1)c1ccccn1` (centres undefined), the glutamate uptake change worked out at 21.1%.

As to `Nc1ncn([C@@H]2O[C@H](CO)[C@@H](O)[C@H]2O)c(=O)n1`, the glutamate uptake change was determined as 3.18%.

Consider `NCc1ccc(S(N)(=O)=O)cc1`, for which the glutamate uptake change is -7.14%.

Turning to `Cc1ccc(C)c(OCCCC(C)(C)C(=O)O)c1`, the glutamate uptake change amounted to 0.82%.

In the case of `NS(=O)(=O)c1cc2c(cc1C(F)(F)F)NC(Cc1ccccc1)NS2(=O)=O` (centres undefined), the glutamate uptake change amounted to 10.7%.

Take `COC1=CC(=O)C[C@@H](C)[C@]12Oc1c(Cl)c(OC)cc(OC)c1C2=O`: the glutamate uptake change is -9%.

Regarding `Cc1cn([C@H]2C[C@H](N=[N+]=[N-])[C@@H](CO)O2)c(=O)[nH]c1=O`, the glutamate uptake change was -23.5%.

For `COc1ccc(OC)c(C(O)CNC(=O)CN)c1` (centres undefined), the glutamate uptake change is -11.6%.

As to `OC(CCN1CCCC1)(c1ccccc1)C1CCCCC1` (centres undefined), the glutamate uptake change is 2.81%.

Regarding `CCCNCC(O)COc1ccccc1C(=O)CCc1ccccc1` (centres undefined), the glutamate uptake change was determined as 9.21%.

Take `NC(=O)c1cnccn1`: the glutamate uptake change was 25.2%.

For the compound `COc1ccccc1OCC(O)COC(N)=O` (centres undefined), the glutamate uptake change is -5.42%.

`COC(=O)Nc1nc2ccc(C(=O)c3ccccc3)cc2[nH]1`: the glutamate uptake change is -29.4%.

`Cn1cnc([N+](=O)[O-])c1Sc1ncnc2nc[nH]c12`: the glutamate uptake change was -23.5%.

For `c1ccc2[nH]c(-c3cscn3)nc2c1`, the glutamate uptake change was -14%.

As to `Cc1onc(-c2c(Cl)cccc2Cl)c1C(=O)N[C@@H]1C(=O)N2[C@@H]1SC(C)(C)[C@@H]2C(=O)O`, the glutamate uptake change is -10.2%.

Turning to `Clc1ccc2c(c1)C(N1CCNCC1)=Nc1ccccc1O2`, the glutamate uptake change was 35.9%.

As to `CO[C@@]1(NC(=O)Cc2cccs2)C(=O)N2C(C(=O)O)=C(COC(N)=O)CS[C@@H]21`, the glutamate uptake change was -21.4%.

Consider `CCc1cccc2c3c([nH]c12)C(CC)(CC(=O)O)OCC3` (centres undefined), for which the glutamate uptake change was -3.42%.

Turning to `CC(C)(C)NCC(O)COc1cccc2c1C[C@H](O)[C@H](O)C2` (some centres undefined), the glutamate uptake change is -4.44%.

In the case of `O=S(=O)(O)CCS`, the glutamate uptake change is -0.24%.

Turning to `O=c1[nH]cc(F)c(=O)[nH]1`, the glutamate uptake change is -1.19%.
